Source: PubChem BioAssay (NCATS)
Results filed as inconclusive are left out. Entries that show only a call come without a potency. The source made the active and inactive calls. Calls come from the whole dose curve; as a rule, active = well fitted inhibition curve with a large enough effect; inconclusive = small, poorly fitted or top-dose-only effect; inactive = flat fitted curve, though single readings scatter.

Columns and labels:
Assay in all cases: qHTS profiling for inhibitors of Plasmodium falciparum proliferation (AID 504749); note: nearly all actives have a fitted effect of over 60% in size
Settings in all cases: P. falciparum in erythrocytes, SYBR Green DNA, 72 h; series mostly up to 28.7 µM
[1] = tested on: CP238
Procedure, shortened: (§1)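 Parasite proliferation within erythrocytes, 72 h exposure. Endpoint: SYBR Green I fluorescence after overnight lysis at room temperature. Controls: 0.29 uM artemisinin, DMSO.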

[2] = tested on: CP252
Procedure, shortened: as §1

[3] = tested on: CP256
Procedure, shortened: as §1

[4] = tested on: CP262
Procedure, shortened: as §1

[5] = tested on: CP265
Procedure, shortened: as §1

[6] = tested on: CP266
Procedure, shortened: as §1

[7] = tested on: CP268
Procedure, shortened: as §1

[8] = tested on: CP269
Procedure, shortened: as §1

[9] = tested on: CP291
Procedure, shortened: as §1

[10] = tested on: CP297
Procedure, shortened: as §1

[11] = tested on: CP305
Procedure, shortened: as §1

[12] = tested on: CP315
Procedure, shortened: as §1

[13] = tested on: CP325
Procedure, shortened: as §1

[14] = tested on: CP329
Procedure, shortened: as §1

[15] = tested on: CP335
Procedure, shortened: as §1

[16] = tested on: DFO2036
Procedure, shortened: as §1

[17] = tested on: CP247
Procedure, shortened: as §1

[18] = tested on: CP250
Procedure, shortened: as §1

[19] = tested on: CP286
Procedure, shortened: as §1

[20] = tested on: CP260
Procedure, shortened: as §1
Potency is the fitted concentration of half-maximal effect.

Row | Structure (SMILES) | Potency [1] | Potency [2] | Potency [3] | Potency [4] | Potency [5] | Potency [6] | Potency [7] | Potency [8] | Potency [9] | Potency [10] | Potency [11] | Potency [12] | Potency [13] | Potency [14] | Potency [15] | Potency [16] | Potency [17] | Potency [18] | Potency [19] | Potency [20]
1 | CC1=CC(=O)c2ccccc2C1=O | inactive | inactive | inactive | inactive | inactive | inactive | inactive | inactive | inactive | inactive | inactive | inactive | inactive | inactive | inactive | inactive |  |  |  | 
2 | COc1ccc(C(=O)CC(=O)c2ccc(C(C)(C)C)cc2)cc1 | inactive | inactive | inactive | inactive | inactive | inactive | inactive | inactive | inactive | inactive | inactive | inactive | inactive | inactive | inactive | inactive | inactive | inactive |  | 
3 | CCn1cc(C(=O)O)c(=O)c2cc(F)c(N3CCNCC3)cc21 | inactive |  |  | inactive | inactive |  |  |  |  |  |  | inactive |  | inactive |  |  | inactive | inactive |  | 
4 | CCn1cc(C(=O)O)c(=O)c2cc(F)c(N3CCN(C)CC3)cc21 | inactive |  |  | inactive |  | inactive | inactive | inactive |  | inactive |  | inactive | inactive | inactive |  |  |  |  | 7.08 µM (active) | 
5 | CCn1cc(C(=O)O)c(=O)c2cc(F)c(N3CCNCC3)nc21 | inactive |  |  | inactive | inactive |  | inactive |  |  | inactive | inactive | inactive | inactive | inactive | inactive |  | inactive | inactive | inactive | 
6 | O=S(=O)(O)CCS | inactive | inactive | inactive | inactive | inactive | inactive | inactive | inactive | inactive | inactive | inactive | inactive | inactive | inactive | inactive | inactive | inactive | inactive | inactive | 
7 | Oc1c(Cl)cc(Cl)c2cccnc12 |  |  |  |  |  | inactive |  |  |  |  |  | inactive |  | 10.7 µM (active) |  | 10 µM (active) | 8.91 µM (active) | 12.6 µM (active) |  | 
8 | CCCCCCNC(=O)n1cc(F)c(=O)[nH]c1=O |  |  |  |  |  |  |  |  | 12 µM (active) |  |  |  |  |  | 5.36 µM (active) |  |  |  | 7.08 µM (active) | 
9 | COc1cccc(N(C)C(=S)Oc2ccc3c(c2)CCCC3)n1 | inactive | inactive | inactive | inactive | inactive | inactive |  | inactive |  |  | inactive | inactive | inactive | inactive |  | inactive | inactive | inactive |  | 
10 | COc1cc([C@@H]2c3cc4c(cc3[C@H](O)[C@H]3COC(=O)[C@H]23)OCO4)cc(OC)c1OC |  |  | 8.91 µM (active) | inactive | 2.51 µM (active) |  | 9.53 µM (active) | 4.26 µM (active) |  | 15.1 µM (active) | 6.75 µM (active) |  | 13.5 µM (active) |  | 3.38 µM (active) | 2.82 µM (active) | 10 µM (active) | 8.91 µM (active) | 4.47 µM (active) | 2.82 µM (active)
11 | O=c1oc2c(O)c(O)cc3c(=O)oc4c(O)c(O)cc1c4c23 |  |  |  |  | inactive |  |  | 0.757 µM (active) |  | 1.51 µM (active) |  |  | inactive | inactive | 0.849 µM (active) |  |  |  | 1 µM (active) | 1.41 µM (active)
12 | CNC1CCCN(c2c(F)cc3c(=O)c(C(=O)O)cn(C4CC4)c3c2OC)C1 (stereo unspecified) | inactive | inactive | inactive | inactive | inactive |  | inactive | inactive | inactive | inactive | inactive | inactive | inactive | inactive | inactive | inactive |  | inactive | inactive | inactive
13 | CC(C)Cn1cnc2c(N)nc3ccccc3c21 | inactive | inactive | inactive | inactive | inactive | inactive | inactive | inactive | inactive | inactive | inactive | inactive | inactive | inactive | inactive | inactive | inactive | inactive | inactive | 
14 | CN1CCCC(n2nc(Cc3ccc(Cl)cc3)c3ccccc3c2=O)CC1 (stereo unspecified) | inactive | inactive | inactive | inactive |  | inactive | inactive | inactive |  |  | inactive | inactive | inactive | inactive |  | inactive |  | inactive |  | 
15 | Cc1oc(=O)oc1CN1CCN(c2cc3c(cc2F)c(=O)c(C(=O)O)c2n3C(C)S2)CC1 (stereo unspecified) | 6.31 µM (active) | 7.94 µM (active) | 8.91 µM (active) |  | 11.2 µM (active) | inactive |  |  |  |  |  | inactive |  |  | 6.01 µM (active) | 7.94 µM (active) | 8.91 µM (active) | 8.91 µM (active) | 7.94 µM (active) | 6.31 µM (active)
16 | CCCc1nc(C)c2c(=O)[nH]c(-c3cc(S(=O)(=O)N4CCN(CC)CC4)ccc3OCC)nn12 | inactive | inactive | inactive | inactive | inactive |  | inactive | inactive | inactive |  | inactive | inactive | inactive | inactive | inactive | inactive | inactive | inactive |  | 
17 | CCOC(=O)c1ccc(OC(=O)CCCCCN=C(N)N)cc1 | inactive | inactive | inactive | inactive |  | inactive | inactive | inactive | inactive | inactive | inactive | inactive | inactive | inactive |  | inactive | inactive | inactive | inactive | 
18 | COc1c(N2CCNC(C)C2)c(F)cc2c(=O)c(C(=O)O)cn(C3CC3)c12 (stereo unspecified) | inactive | inactive |  |  | inactive | inactive | inactive |  |  |  | inactive | inactive | inactive | inactive | inactive | inactive | inactive |  |  | inactive
